Screens as filed in PubChem.
Most compounds without a hit are left out; they make up all but 1.8% or so of the library.
LYPLA2 counter – LYPLA2 inhibitors, primary screen, counter-screen for PME1 inhibitor project, biochemical, fluorescence polarization, FP-Rh probe ABPP; inhibition, % at 5.9 µM; 0.38% of 320,000 active; recombinant LYPLA2;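 active means inhibition above the screen-wide mean plus 3 SD, limit set per campaign, cut at about 26% in these data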;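 further: 0% = LYPLA2 with DMSO and 100% = wells lacking LYPLA2 enzyme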
PAD4 inh – human PAD4 inhibitors, primary screen, biochemical, fluorescence polarization, 1536-well format; Protein-arginine deiminase type-4 (Homo sapiens), Q9UM07; recombinant PAD4, RCA probe fluorescence polarization; inhibition, % at 6.36 µM; 0.41% of 330,000 active; AID 485272, 2010;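 active means percent inhibition above a cutoff equal to the mean of all tested compounds plus 3 SD, cut at about 15% in these data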;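 further: 0% = PAD4 with RCA probe and DMSO and 100% = probe without PAD4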
GSTO1 counter – inhibitors of recombinant GSTO1, primary screen, counter-screen for RBBP9 inhibitor project, biochemical, fluorescence polarization; AID 1974, 2009; activity-based probe fluorescence polarization; 1.1% of 300,000 active; inhibition, % at 5.96 µM;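 active means inhibition above the campaign mean inhibition plus 3 SD, cut at about 35% in these data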;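 further: 0% = GSTO1-1 with DMSO and 100% = wells lacking GSTO1-1 enzyme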
Target sequence (P78417 whole entry, looked up): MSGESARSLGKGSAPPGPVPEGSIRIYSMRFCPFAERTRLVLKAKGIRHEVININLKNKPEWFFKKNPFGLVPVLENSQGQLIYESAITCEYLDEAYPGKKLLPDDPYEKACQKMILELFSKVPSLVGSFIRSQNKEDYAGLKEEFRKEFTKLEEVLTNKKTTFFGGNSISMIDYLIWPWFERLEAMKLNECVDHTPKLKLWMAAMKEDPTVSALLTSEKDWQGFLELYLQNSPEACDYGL
PME-1 primary – PME-1 inhibitors via competitive probe labeling, primary screen, biochemical, fluorescence polarization, FP-Rh probe, HTS; recombinant PME-1; AID 2130, 2009; inhibition, % at 5.9 µM; Protein phosphatase methylesterase 1 (Homo sapiens), Q9Y570; 0.53% of 320,000 active;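 active means inhibition above the campaign mean of all compounds plus 3 SD, cut at about 26% in these data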;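 further: competitive labeling of PME-1 active site by serine hydrolase directed probe; 0% = PME-1 with DMSO and 100% = wells lacking PME-1 enzyme; inhibitors block probe labeling so polarization falls and inhibition rises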
Target sequence (Q9Y570 whole entry, looked up): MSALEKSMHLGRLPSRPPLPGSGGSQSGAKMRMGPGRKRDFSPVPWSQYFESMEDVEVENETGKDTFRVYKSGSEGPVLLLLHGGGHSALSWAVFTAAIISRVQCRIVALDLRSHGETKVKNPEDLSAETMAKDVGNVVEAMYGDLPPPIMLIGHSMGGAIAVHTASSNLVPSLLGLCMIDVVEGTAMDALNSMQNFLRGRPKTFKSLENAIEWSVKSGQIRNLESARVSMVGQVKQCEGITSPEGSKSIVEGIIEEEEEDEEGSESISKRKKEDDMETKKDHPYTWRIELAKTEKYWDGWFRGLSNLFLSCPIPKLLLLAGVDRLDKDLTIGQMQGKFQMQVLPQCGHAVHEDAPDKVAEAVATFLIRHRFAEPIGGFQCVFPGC
LYPLA1 counter – LYPLA1 inhibitors, primary screen, counter-screen for PME1 inhibitor project, biochemical, fluorescence polarization, FP-Rh probe ABPP; Acyl-protein thioesterase 1 (Homo sapiens), O75608; inhibition, % at 5.9 µM; recombinant LYPLA1; 0.16% of 320,000 active;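 active means inhibition above the mean of all tested compounds plus 3 SD, set per campaign, cut at about 14% in these data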;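 further: inhibitors block serine hydrolase probe labeling of LYPLA1 so polarization falls; 0% = enzyme with DMSO and 100% = wells lacking LYPLA1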
Fam108B counter – mouse Fam108B serine hydrolase inhibitors, primary screen, counter-screen for RBBP9 inhibitor project, biochemical, fluorescence polarization | inhibition, % at 9.51 µM | AID 1947, 2009 | 0.33% of 300,000 active | recombinant Fam108B, FP-Rh probe fluorescence polarization;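 active means inhibition above the screen mean inhibition plus 3 SD, computed separately per campaign, cut at about 18% in these data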;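 further: inhibitors lower polarization as less probe binds the enzyme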
GSTO1 inh conf – GSTO1 inhibitor hit confirmation, counter-screen for RBBP9 inhibitor project, biochemical, fluorescence polarization, triplicate; shares compounds with GSTO1 counter; recombinant GSTO1, probe fluorescence polarization; inhibition, % at 5.96 µM; 54% of 2,400 active; AID 2176, 2009;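 active means inhibition above the primary screen's cutoff, its mean inhibition plus 3 SD, cut at about 35% in these data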;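 further: loss of polarization as inhibitors block binding of rhodamine sulfonate ester activity probe; 0% = GSTO1 with DMSO and 100% = wells lacking GSTO1 enzyme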
LYPLA1 confirm – LYPLA1 inhibitors, retest, confirmation, counter-screen for PME1 inhibitor project, biochemical, fluorescence polarization, FP-Rh probe ABPP. shares compounds with LYPLA1 counter. recombinant LYPLA1. inhibition, % at 5.9 µM. 69% of 480 active. AID 2233, 2010;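 active means mean inhibition across replicates above the hit cutoff set in the primary screen, cut at about 15% in these data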;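 further: loss of FP-Rh probe labeling of LYPLA1 seen as lower polarization; 0% = LYPLA1 with DMSO and 100% = wells lacking LYPLA1 enzyme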
PAD4 confirm – human PAD4 inhibitors, confirmation, biochemical, fluorescence polarization. shares compounds with PAD4 inh. recombinant PAD4, RCA probe fluorescence polarization. 28% of 1,200 active. inhibition, % at 6.36 µM;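 active means mean inhibition across replicates above the hit cutoff set by the earlier primary screen, cut at about 15% in these data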;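 further: inhibitors block active-site labeling by the probe so polarization falls; 0% = PAD4 with probe and DMSO and 100% = probe without PAD4 enzyme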
* marks the source's active call; other numbers are inactive results; . = no result given.

SMILES	LYPLA2 counter	PAD4 inh	GSTO1 counter	PME-1 primary	LYPLA1 counter	Fam108B counter	GSTO1 inh conf	PAD4 confirm	others
Cc1[nH][nH]c(=O)c1C(c1ccc(-c2ccccc2C(=O)O)o1)c1c(C)[nH][nH]c1=O	5	51*	70*	-5	0	1	8	-6
Cc1ccccc1-c1cc2c(nn1)-c1ccccc1C2=O	6	58*	75*	3	1	5	70*	-8
Cc1ccc(S(=O)(=O)N2CCN(C(=O)c3ccccc3)CC2)c(C)c1NS(C)(=O)=O	12	-6	3	1	2	0	.	.
Cc1c(O)cc2c(c1O)C(=O)CC(c1ccc(O)cc1)O2 (stereo not drawn)	2	-1	51*	-1	-5	2	10	.
N#C/C(=C\c1c(N2CCC(C(N)=O)CC2)nc2ccccn2c1=O)C(=O)NCc1ccco1	5	1	45*	-8	1	-2	8	.
O=S(=O)(Nc1ccc(O)c2ccccc12)c1cccs1	1	21*	64*	1	-1	4	16	-5
CCOC(=O)N1CCN(c2ccc(C(F)(F)F)cn2)CC1	9	3	1	-3	0	2	.	.
Cc1cccc(NC2=C/C(=N/S(=O)(=O)c3cccs3)c3ccccc3C2=O)c1	7	28*	84*	16	3	17	81*	40*
CCOc1ccc(NC(=O)C2C(C(=O)O)C3(Cl)C(Cl)=C(Cl)C2(Cl)C3(Cl)Cl)cc1 (stereo not drawn)	2	2	44*	-1	2	4	30	.
O=C(Nc1ccnn1C1CCN(Cc2ccccc2OC(F)F)CC1)c1cccnc1	0	-3	4	0	-3	4	.	.
CCOc1ccc2ccccc2c1C1NC(=O)NC(C)=C1C(=O)OCCOC (stereo not drawn)	-1	-3	4	2	-5	-2	.	.
Cc1cccc(CN2CCN(CCCc3ccccc3)CC2)c1	13	-2	7	2	7	3	.	.
CCCNC(=O)c1cc(S(=O)(=O)N2CCc3ccccc32)cn1C	-2	1	1	-1	2	-3	.	.
COc1ccc(S(=O)(=O)N2CCOCC2)cc1NC(=O)Cc1coc2cc(C)c(C)cc12	0	-7	-2	25	-6	-4	.	.
NC(=O)C1CCN(c2ncnc3c2c(-c2ccccc2)cn3-c2ccccc2)CC1	18	7	-1	5	17*	-2	.	.	LYPLA1 confirm=19*
CC(=O)N(c1ccc2oc(=O)sc2c1)S(=O)(=O)c1ccc(C(=O)O)cc1	-4	12	24	4	-2	2	.	.
O/N=C/c1ccccc1Oc1ccc(Cl)cc1	9	-2	-10	3	0	0	.	.
CCN(CC)c1cccc(OC2=NS(=O)(=O)c3ccccc32)c1	16	65*	17	11	15*	6	.	-4	LYPLA1 confirm=0
O=C(CN1C(=O)NC2(CCCc3ccccc32)C1=O)N1CCN(c2cccc(C(F)(F)F)c2)CC1 (stereo not drawn)	13	-3	.	2	2	.	.	.
N#C/C(=C(/O)CCl)c1nc2ccccc2[nH]1	-7	-3	84*	7	-2	5	94*	.
COC(=O)c1ccc(C(=O)N=c2sccn2C)cc1	-1	-3	2	-3	5	4	.	.
COc1ccccc1/C=C/C=N/N1CCN(Cc2ccc(Cl)cc2)CC1	21	-1	2	1	19*	0	.	.	LYPLA1 confirm=26*
Cc1ccc(N(CC(=O)Nc2ccc(C)cn2)S(=O)(=O)c2c(C)nn(C)c2C)cc1	16	49*	36*	6	16*	16	.	-6	LYPLA1 confirm=2
COP(=O)(OC)C(NC(=O)Nc1ccccc1)c1ccccc1 (stereo not drawn)	6	-1	7	4	4	-1	.	.
CCCC1NC(=S)N(C2CCCCC2)C1=O (stereo not drawn)	5	-1	40*	-4	3	-1	3	.
SMILES	LYPLA2 counter	PAD4 inh	GSTO1 counter	PME-1 primary	LYPLA1 counter	Fam108B counter	GSTO1 inh conf	PAD4 confirm	others
CC1=NN(C(=O)CCc2ccc3c(c2)OCO3)C(O)(C(F)(F)F)C1 (stereo not drawn)	2	1	6	4	-2	4	.	.
COc1ccc(N2CCN(C(=O)CCNS(=O)(=O)c3cccs3)CC2)cc1	10	2	-12	0	1	-6	.	.
COCCNC(=O)c1c(N)n(CCC2=CCCCC2)c2nc3ccccc3nc12	-3	-11	42*	12	3	8	4	.
COc1cccc(CN2CCNC(=O)C2CC(=O)NCCOc2cccnc2)c1 (stereo not drawn)	-9	0	3	-1	-2	3	.	.
C[C@]12C=CC(=O)C=C1CC[C@@H]1C2=CC[C@]2(C)[C@@H](C(=O)CN3CCN(c4cc(N5CCCC5)nc(N5CCCC5)n4)CC3)CC[C@@H]12	1	-11	51*	-3	-2	-5	45*	.
Oc1ccc(-c2csc(Nc3ncccn3)n2)c(O)c1	-7	-4	21	0	0	0	.	.
CC1=NN(c2ccc(C)cc2)C(=O)/C1=C\c1ccc(Br)s1	-2	21*	40*	5	-2	11	12	40*
O=C(CC(=O)c1ccccc1)Nc1cccnc1	-3	1	-2	-5	0	1	.	.
O=C(O)/C=C/C(=O)Nc1ccc(O)cc1	14	60*	59*	13	3	0	8	4
COc1ccc(S(=O)(=O)N2CCOC23CCN(S(=O)(=O)c2ccc(C)cc2)CC3)cc1	0	-5	-10	7	-1	1	.	.
N#CCC(=O)N/N=C\c1cccc(OC/C=C/c2ccccc2)c1	-2	1	-11	15	-8	-8	.	.
O=S(=O)(Nc1cc(Sc2cccc3cccnc23)c(O)c2ccccc12)c1ccc(F)cc1	5	29*	57*	12	-2	6	25	3
